In PMC11006913:

Key:
Experiment in all cases: PBM; 200 nM protein, PBS
Conditions in all cases: dsDNA, one strand shown
CRX [1] = target: CRX (Homo sapiens, UniProt O43186 26-111)
CRX [2] = target: CRX (Homo sapiens, UniProt O43186 26-111, E42D)
HOXD13 [3] = target: HOXD13 (Homo sapiens, UniProt P35453 263-343, T313R)
HOXD13 [4] = target: HOXD13 (Homo sapiens, UniProt P35453 263-343)
HOXD13 [5] = target: HOXD13 (Homo sapiens, UniProt P35453 263-343, T313A)
CRX [6] = target: CRX (Homo sapiens, UniProt O43186 26-111, R41L)
PITX2 = PITX2 (Homo sapiens, UniProt Q99697 72-157)
PROP1 [7] = target: PROP1 (Homo sapiens, UniProt O75360 56-141)
PROP1 [8] = target: PROP1 (Homo sapiens, UniProt O75360 56-141, F88S)
ALX1 [9] = target: ALX1 (Homo sapiens, UniProt Q15699 118-204, L144V)
ALX1 [10] = target: ALX1 (Homo sapiens, UniProt Q15699 118-204, L144R)
ALX1 [11] = target: ALX1 (Homo sapiens, UniProt Q15699 118-204)
ALX3 [12] = target: ALX3 (Homo sapiens, UniProt O95076 139-225, N203Q)
ALX3 [13] = target: ALX3 (Homo sapiens, UniProt O95076 139-225)
ALX3 [14] = target: ALX3 (Homo sapiens, UniProt O95076 139-225, L168Q)
ALX3 [15] = target: ALX3 (Homo sapiens, UniProt O95076 139-225, L168V)
ALX3 [16] = target: ALX3 (Homo sapiens, UniProt O95076 139-225, N203S)
ALX3 (Homo sapiens, UniProt O95076 139-225, N203S), sequence (O95076 139-225 N203S): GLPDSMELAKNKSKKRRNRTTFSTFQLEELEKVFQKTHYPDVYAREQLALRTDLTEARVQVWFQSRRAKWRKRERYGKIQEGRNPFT

CRX (Homo sapiens, UniProt O43186 26-111), sequence (O43186 26-111): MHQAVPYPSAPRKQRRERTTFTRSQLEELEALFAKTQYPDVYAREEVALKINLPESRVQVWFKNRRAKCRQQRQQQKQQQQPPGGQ
CRX (Homo sapiens, UniProt O43186 26-111, E42D), sequence (O43186 26-111 E42D): as the sequence (O43186 26-111) above, with E17D counted along it
CRX (Homo sapiens, UniProt O43186 26-111, R41L), sequence (O43186 26-111 R41L): as the sequence (O43186 26-111) above, with R16L counted along it
ALX3 (Homo sapiens, UniProt O95076 139-225), sequence (O95076 139-225): as the sequence (O95076 139-225 N203S) above, with S65N counted along it
ALX3 (Homo sapiens, UniProt O95076 139-225, N203Q), sequence (O95076 139-225 N203Q): as the sequence (O95076 139-225 N203S) above, with S65Q counted along it
ALX1 (Homo sapiens, UniProt Q15699 118-204, L144V), sequence (Q15699 118-204 L144V): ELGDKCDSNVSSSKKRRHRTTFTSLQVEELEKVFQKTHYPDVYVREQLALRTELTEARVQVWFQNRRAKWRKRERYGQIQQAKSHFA
HOXD13 (Homo sapiens, UniProt P35453 263-343), sequence (P35453 263-343): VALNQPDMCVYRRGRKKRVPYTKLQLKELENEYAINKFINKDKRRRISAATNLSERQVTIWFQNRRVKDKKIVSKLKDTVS
ALX1 (Homo sapiens, UniProt Q15699 118-204), sequence (Q15699 118-204): as the sequence (Q15699 118-204 L144V) above, with V27L counted along it
PROP1 (Homo sapiens, UniProt O75360 56-141, F88S), sequence (O75360 56-141 F88S): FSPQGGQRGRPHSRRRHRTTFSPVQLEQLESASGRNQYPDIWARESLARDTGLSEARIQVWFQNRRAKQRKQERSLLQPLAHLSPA
ALX3 (Homo sapiens, UniProt O95076 139-225, L168Q), sequence (O95076 139-225 L168Q): as the sequence (O95076 139-225 N203S) above, with L30Q, S65N counted along it
HOXD13 (Homo sapiens, UniProt P35453 263-343, T313R), sequence (P35453 263-343 T313R): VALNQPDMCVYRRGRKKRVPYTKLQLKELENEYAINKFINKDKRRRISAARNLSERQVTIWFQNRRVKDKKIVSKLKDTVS
PROP1 (Homo sapiens, UniProt O75360 56-141), sequence (O75360 56-141): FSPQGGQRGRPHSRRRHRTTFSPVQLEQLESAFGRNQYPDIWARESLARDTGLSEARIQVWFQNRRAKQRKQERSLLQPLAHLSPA
ALX1 (Homo sapiens, UniProt Q15699 118-204, L144R), sequence (Q15699 118-204 L144R): as the sequence (Q15699 118-204 L144V) above, with V27R counted along it
ALX3 (Homo sapiens, UniProt O95076 139-225, L168V), sequence (O95076 139-225 L168V): as the sequence (O95076 139-225 N203S) above, with L30V, S65N counted along it
HOXD13 (Homo sapiens, UniProt P35453 263-343, T313A), sequence (P35453 263-343 T313A): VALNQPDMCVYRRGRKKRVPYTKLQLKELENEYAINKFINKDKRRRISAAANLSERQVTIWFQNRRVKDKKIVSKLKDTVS

## CACGCTCC
CRX [1]
  binding signal: 8.3 upbm affinity estimate (log intensity, higher = more binding, comparable within an allelic series)
CRX [2]
  binding signal: 8.47 upbm affinity estimate (log intensity, higher = more binding, comparable within an allelic series)
HOXD13 [3]
  binding signal: 9.56 upbm affinity estimate (log intensity, higher = more binding, comparable within an allelic series)
HOXD13 [4]
  binding signal: 9.55 upbm affinity estimate (log intensity, higher = more binding, comparable within an allelic series)
HOXD13 [5]
  binding signal: 9.79 upbm affinity estimate (log intensity, higher = more binding, comparable within an allelic series)
CRX [6]
  binding signal: 8.41 upbm affinity estimate (log intensity, higher = more binding, comparable within an allelic series)

## CCTCTGAC
CRX [1]
  binding signal: 7.95 upbm affinity estimate (log intensity, higher = more binding, comparable within an allelic series)
CRX [2]
  binding signal: 8.28 upbm affinity estimate (log intensity, higher = more binding, comparable within an allelic series)
PITX2
  binding signal: 7.92 upbm affinity estimate (log intensity, higher = more binding, comparable within an allelic series)
CRX [6]
  binding signal: 8.19 upbm affinity estimate (log intensity, higher = more binding, comparable within an allelic series)

## GGGATTAA
CRX [1]
  binding signal: 13.7 upbm affinity estimate (log intensity, higher = more binding, comparable within an allelic series)
CRX [2]
  binding signal: 13.8 upbm affinity estimate (log intensity, higher = more binding, comparable within an allelic series)
PITX2
  binding signal: 13.6 upbm affinity estimate (log intensity, higher = more binding, comparable within an allelic series)
CRX [6]
  binding signal: 13.7 upbm affinity estimate (log intensity, higher = more binding, comparable within an allelic series)

## GACAACCA
CRX [1]
  binding signal: 8.34 upbm affinity estimate (log intensity, higher = more binding, comparable within an allelic series)
CRX [2]
  binding signal: 8.18 upbm affinity estimate (log intensity, higher = more binding, comparable within an allelic series)
PITX2
  binding signal: 7.92 upbm affinity estimate (log intensity, higher = more binding, comparable within an allelic series)
CRX [6]
  binding signal: 8.21 upbm affinity estimate (log intensity, higher = more binding, comparable within an allelic series)

## GGATTACC
CRX [1]
  binding signal: 13.3 upbm affinity estimate (log intensity, higher = more binding, comparable within an allelic series)
CRX [2]
  binding signal: 13.3 upbm affinity estimate (log intensity, higher = more binding, comparable within an allelic series)
PITX2
  binding signal: 13.1 upbm affinity estimate (log intensity, higher = more binding, comparable within an allelic series)
CRX [6]
  binding signal: 13.3 upbm affinity estimate (log intensity, higher = more binding, comparable within an allelic series)

## CTAATCTC
CRX [1]
  binding signal: 13 upbm affinity estimate (log intensity, higher = more binding, comparable within an allelic series)
CRX [2]
  binding signal: 13 upbm affinity estimate (log intensity, higher = more binding, comparable within an allelic series)
PITX2
  binding signal: 12.6 upbm affinity estimate (log intensity, higher = more binding, comparable within an allelic series)
PROP1 [7]
  binding signal: 8.84 upbm affinity estimate (log intensity, higher = more binding, comparable within an allelic series)
PROP1 [8]
  binding signal: 7.25 upbm affinity estimate (log intensity, higher = more binding, comparable within an allelic series)
CRX [6]
  binding signal: 12.7 upbm affinity estimate (log intensity, higher = more binding, comparable within an allelic series)

## AAATCTGC
CRX [1]
  binding signal: 10.8 upbm affinity estimate (log intensity, higher = more binding, comparable within an allelic series)
CRX [2]
  binding signal: 10.6 upbm affinity estimate (log intensity, higher = more binding, comparable within an allelic series)
ALX1 [9]
  binding signal: 8.09 upbm affinity estimate (log intensity, higher = more binding, comparable within an allelic series)
ALX1 [10]
  binding signal: 8 upbm affinity estimate (log intensity, higher = more binding, comparable within an allelic series)
CRX [6]
  binding signal: 10.6 upbm affinity estimate (log intensity, higher = more binding, comparable within an allelic series)
ALX1 [11]
  binding signal: 8.23 upbm affinity estimate (log intensity, higher = more binding, comparable within an allelic series)

## AGAGATTA
CRX [1]
  binding signal: 13.1 upbm affinity estimate (log intensity, higher = more binding, comparable within an allelic series)
CRX [2]
  binding signal: 13.1 upbm affinity estimate (log intensity, higher = more binding, comparable within an allelic series)
PITX2
  binding signal: 12.7 upbm affinity estimate (log intensity, higher = more binding, comparable within an allelic series)
CRX [6]
  binding signal: 13 upbm affinity estimate (log intensity, higher = more binding, comparable within an allelic series)

## AGGATTAC
CRX [1]
  binding signal: 13.1 upbm affinity estimate (log intensity, higher = more binding, comparable within an allelic series)
CRX [2]
  binding signal: 13 upbm affinity estimate (log intensity, higher = more binding, comparable within an allelic series)
PITX2
  binding signal: 12.9 upbm affinity estimate (log intensity, higher = more binding, comparable within an allelic series)
CRX [6]
  binding signal: 13 upbm affinity estimate (log intensity, higher = more binding, comparable within an allelic series)

## ATAATCCG
CRX [1]
  binding signal: 13.7 upbm affinity estimate (log intensity, higher = more binding, comparable within an allelic series)
CRX [2]
  binding signal: 13.8 upbm affinity estimate (log intensity, higher = more binding, comparable within an allelic series)
PITX2
  binding signal: 13.3 upbm affinity estimate (log intensity, higher = more binding, comparable within an allelic series)
CRX [6]
  binding signal: 13.9 upbm affinity estimate (log intensity, higher = more binding, comparable within an allelic series)

## AGGTGCGG
CRX [1]
  binding signal: 8.42 upbm affinity estimate (log intensity, higher = more binding, comparable within an allelic series)
CRX [2]
  binding signal: 8.46 upbm affinity estimate (log intensity, higher = more binding, comparable within an allelic series)
ALX3 [12]
  binding signal: 7.78 upbm affinity estimate (log intensity, higher = more binding, comparable within an allelic series)
ALX3 [13]
  binding signal: 7.66 upbm affinity estimate (log intensity, higher = more binding, comparable within an allelic series)
ALX3 [14]
  binding signal: 7.81 upbm affinity estimate (log intensity, higher = more binding, comparable within an allelic series)
ALX3 [15]
  binding signal: 7.75 upbm affinity estimate (log intensity, higher = more binding, comparable within an allelic series)
CRX [6]
  binding signal: 8.35 upbm affinity estimate (log intensity, higher = more binding, comparable within an allelic series)
ALX3 [16]
  binding signal: 7.79 upbm affinity estimate (log intensity, higher = more binding, comparable within an allelic series)

## GGATTAAC
CRX [1]
  binding signal: 13.6 upbm affinity estimate (log intensity, higher = more binding, comparable within an allelic series)
CRX [2]
  binding signal: 13.6 upbm affinity estimate (log intensity, higher = more binding, comparable within an allelic series)
PITX2
  binding signal: 13.3 upbm affinity estimate (log intensity, higher = more binding, comparable within an allelic series)
CRX [6]
  binding signal: 13.5 upbm affinity estimate (log intensity, higher = more binding, comparable within an allelic series)
